The first experiment addresses TIMM44. Description: pooled miR-30 sensor sort-seq; sequence = guide strand. Particulars: shRNA.
In turn, TAAGTAGCTTCATAGCACCAGT came in with a sensor-assay potency score (higher = more potent) of -0.441.
For TTCTTGTTTGACATTATCTAGC, the sensor-assay potency score (higher = more potent) was -0.514.
Sequence TTGACATTATCTAGCAAGCCGG returned a sensor-assay potency score (higher = more potent) of -1.12.
In the case of TGACATTATCTAGCAAGCCGGA, the sensor-assay potency score (higher = more potent) was -1.13.
TTCGTCATACTTCATCTTCATC: the sensor-assay potency score (higher = more potent) is -1.59.

The target in a further experiment is TIMM50. The description is as above. Particulars: shRNA.
Regarding TTTGCTTCTGACTAGTCTCCTG, the sensor-assay potency score (higher = more potent) was -0.00854.
Sequence TGTCCATCCATGTATCTTGTGG displayed a sensor-assay potency score (higher = more potent) of -0.521.
The sequence TTCTGCTTGTTGGACTTGGAGA showed a sensor-assay potency score (higher = more potent) of -1.03.
With TTGAAATATTTGTATGTCCGGC, the sensor-assay potency score (higher = more potent) was -0.0672.
Still for that read-out and setting: the same measure for TAGACGACGCTCACAGTCCCAC: -0.936; for ATTCAGACATGAAATATCCTTT: 0.389.
Same read-out and setting: the same measure for TTGCTTCTGACTAGTCTCCTGG: -0.18; for TATCAATGAGTGGAAACGCAGT: -1.04; for TGATCATCTGTCTATAATCTTT: -1.49.
Sequence TACATGGTGTCCATCCATGTAT displayed a sensor-assay potency score (higher = more potent) of -1.
The sequence TGAAATATCCTTTACATGGTGT came in with a sensor-assay potency score (higher = more potent) of 0.0469.
Note: reference of the scale not given here.
